Test results reported in PubChem BioAssay (Tox21).
Results filed as inconclusive are left out. Active and inactive are the calls of the source. Unless noted, calls come from the whole dose curve; as a rule, active = well fitted curve in the direction sought with a large enough effect in the repeat runs; inconclusive = weak or mixed curves; inactive = no such curve, though single readings can be large; an effect the other way counts as inactive or inconclusive.

What was measured:
[1] = qHTS assay to identify small molecule agonists of the peroxisome proliferator-activated receptor delta (PPARd) signaling pathway - cell viability counter screen (AID 743211); note: nearly all actives have a fitted effect of over 55% in size
In short: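 Multiplexed format: after the 2 h room-temperature LiveBLAzer B/G FRET step, CellTiter-Glo was added to the same wells. Luminescence after 30 min gave cell viability; compound exposure was 17 h at 37C.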

[2] = biological target: Peroxisome proliferator-activated receptor delta (Homo sapiens) (UniProt Q03181); assay: qHTS assay to identify small molecule agonists of the peroxisome proliferator-activated receptor delta (PPARd) signaling pathway (AID 743212; calls by dose curve)
In short: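 Beta-lactamase reporter readout: a ratiometric FRET signal from the LiveBLAzer substrate after 2 h at room temperature. Compound exposure at 37 °C in PPARδ-bla HEK293H cells driven by an upstream activator sequence.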

[3] = qHTS assay to identify small molecule antagonists of the peroxisome proliferator-activated receptor delta (PPARd) signaling pathway - cell viability counter screen (AID 743213); note: nearly all actives have a fitted effect of over 50% in size
In short: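 HEK293H cells with the PPARd UAS-bla reporter, co-treated 17 h at 37 C with compounds and L165041 (300 nM final), were lysed with CellTiter-Glo. Luminescence indicated viable cell content.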

[4] = qHTS assay to identify small molecule agonists of the farnesoid-X-receptor (FXR) signaling pathway - cell viability counter screen (AID 743218); note: nearly all actives have a fitted effect of over 45% in size
In short: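 Cells were seeded, left 5 h at 37 C and 5% CO2, then dosed with compound in DMSO for 16 h. After the beta-lactamase FRET read, CellTiter-Glo was added and luminescence measured 30 min later.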

[5] = qHTS assay to identify small molecule antagonists of the farnesoid-X-receptor (FXR) signaling pathway - cell viability counter screen (AID 743221; active = well fitted cell-killing curve with a large enough effect in the repeat runs, not every such curve was filed as active; note: nearly all actives have a fitted effect of over 50% in size)
In short: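 CellTiter-Glo, 30 min RT, luminescence; same wells as the LiveBLAzer FRET read. Cells: FXR-UAS-bla HEK 293T. Treatment: compound with chenodeoxycholic acid 50 uM final, 16 h at 37 C.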

[6] = biological target: Vitamin D3 receptor (Homo sapiens) (UniProt P11473); assay: qHTS assay to identify small molecule agonists of the vitamin D receptor (VDR) signaling pathway (AID 743222; calls by dose curve)
In short: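 Cells carrying a VDR-driven beta-lactamase reporter are seeded at 2,000 per well and rested 4 h. Compounds in DMSO are added for 16 h at 37C, and FRET substrate fluorescence is measured after 2 h at room temperature.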

[7] = qHTS assay to identify small molecule agonists of the vitamin D receptor (VDR) signaling pathway - cell viability counter screen (AID 743224); note: series mostly up to about 63 µM; nearly all actives have a fitted effect of over 50% in size
In short: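 Cells: VDR-bla, 2,000/well, settled 4 h. Treatment: compounds in DMSO, 16 h, 37C/5% CO2. Readout: CellTiter-Glo luminescence after 30 min RT.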

[8] = qHTS assay to identify small molecule antagonists of the vitamin D receptor (VDR) signaling pathway - cell viability counter screen (AID 743225); note: nearly all actives have a fitted effect of over 50% in size
In short: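 Cytotoxicity toward the VDR-bla HEK 293T line was scored by ATP-based CellTiter-Glo luminescence, read in the wells already used for the beta-lactamase readout after 16 h compound treatment under 3 nM 1-alpha,25-dihydroxyvitamin D3 stimulation.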

[9] = qHTS assay to identify small molecule agonists of the NFkB signaling pathway (AID 1159509; active = well fitted curve in the direction sought with a large enough effect in the signal ratio in the repeat runs, not every such curve was filed as active; the % refers to the signal ratio; note: series mostly up to about 61 µM)
In short: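 Pathway activation was measured in ME-180 cells stably expressing beta-lactamase under NF-kB response element control. Substrate cleavage was read as the 460/530 nm emission shift after 5 hr compound incubation.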

[10] = qHTS assay to identify small molecule agonists of the endoplasmic reticulum stress response signaling pathway (AID 1159516; active = well fitted activation curve with a large enough effect in the signal ratio in the repeat runs, not every such curve was filed as active; the % refers to the signal ratio)
In short: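 Cells are seeded at 1,500 per well and incubated overnight. Compounds in DMSO are added for 5 hr at 37 C, then beta-lactamase FRET substrate for 2 hr at room temperature, and fluorescence at 460 and 530 nm is measured.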

[11] = qHTS assay to identify small molecule agonists of the endoplasmic reticulum stress response signaling pathway - cell viability counter screen (AID 1159517; calls by dose curve)
In short: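 ESRE-bla HeLa cells (1,500/well) were plated overnight at 37 C and exposed to compounds for 5 hr. After the 2 hr beta-lactamase substrate read, CellTiter-Glo went into the same wells, and luminescence was read after 30 min at room temperature.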

[12] = qHTS assay to identify small molecule antagonists of the retinoid-related orphan receptor gamma (ROR-gamma) signaling pathway - cell viability counter screen (AID 1159520); note: nearly all actives have a fitted effect of over 50% in size
In short: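 Cytotoxicity was read from cellular ATP (CellTiter-Glo luminescence) after 16 hr at 37 C with 1 uM doxycycline induction. The inducer was added 2 hr after compound transfer to Tet-on ROR gamma CHO cells.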

[13] = biological target: Nuclear receptor ROR-gamma (Homo sapiens) (UniProt P51449); assay: qHTS assay to identify small molecule antagonists of the retinoid-related orphan receptor gamma (ROR-gamma) signaling pathway (AID 1159521; note: nearly all actives have a fitted effect of over 50% in size; note: potency is the fitted concentration of half-maximal effect)
In short: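 Readout: ONE-Glo luciferase luminescence, 30 min at room temperature. System: Tet-on RORγ CHO, RORE-LUC. Sequence: compound 2 h, doxycycline 1 uM final, 16 h at 37 C.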

[14] = qHTS assay to identify small molecule agonists of the AP-1 signaling pathway - cell viability counter screen (AID 1159525; calls by dose curve; note: nearly all actives have a fitted effect of over 55% in size)
In short: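 Intracellular ATP by Cell Titer Glo luminescence (30 min, RT) in the same ME-180 AP-1-bla wells after the 5 h compound exposure at 37 °C. Normalised to tetra n-octyl ammonium bromide and DMSO controls.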

[15] = qHTS assay to identify small molecule agonists of the AP-1 signaling pathway (AID 1159526; calls by dose curve; note: potency is the fitted concentration of half-maximal effect)
[16] = biological target: Peroxisome proliferator-activated receptor delta (Homo sapiens) (UniProt Q03181); assay: qHTS assay to identify small molecule antagonists of the peroxisome proliferator-activated receptor delta (PPARd) signaling pathway (AID 743215; active = well fitted inhibition curve with a large enough effect in the signal ratio in the repeat runs, not every such curve was filed as active; the % refers to the signal ratio;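 note: cells stimulated with agonist L165041 at 300 nM final during compound exposure; series mostly up to about 62 µM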)
In short: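 Cells: HEK293H with a UAS-driven beta-lactamase reporter responsive to PPARd. Compounds were co-added with L165041 (300 nM, final) and incubated 17 h at 37 C before a 2 h room-temperature FRET substrate step and fluorescence reading.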

[17] = biological target: Bile acid receptor (Homo sapiens) (UniProt Q96RI1); assay: qHTS assay to identify small molecule agonists of the farnesoid-X-receptor (FXR) signaling pathway (AID 743220; active = well fitted activation curve with a large enough effect in the signal ratio in the repeat runs, not every such curve was filed as active; the % refers to the signal ratio)
In short: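 FXR-UAS-bla HEK 293T cells carrying a UAS-driven beta-lactamase reporter were plated for 5 h at 37C/5% CO2, then exposed to DMSO-dissolved Tox21 10K compounds for 16 h at 37C. A LiveBLAzer B/G FRET substrate was loaded for 2 h at room temperature before fluorescence reading.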

[18] = biological target: Vitamin D3 receptor (Homo sapiens) (UniProt P11473); assay: qHTS assay to identify small molecule antagonists of the vitamin D receptor (VDR) signaling pathway (AID 743223; active = well fitted inhibition curve with a large enough effect in the signal ratio in the repeat runs, not every such curve was filed as active; the % refers to the signal ratio)
In short: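 After VDR-bla cells are plated and left 4 h at 37C, DMSO-dissolved compounds and 3 nM (final) calcitriol agonist are added. Incubation continues 16 h at 37C; FRET beta-lactamase substrate then develops 2 h at room temperature.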

[19] = biological target: Bile acid receptor (Homo sapiens) (UniProt Q96RI1); assay: qHTS assay to identify small molecule antagonists of the farnesoid-X-receptor (FXR) signaling pathway (AID 743217; active = well fitted inhibition curve with a large enough effect in the signal ratio in the repeat runs, not every such curve was filed as active; the % refers to the signal ratio)
In short: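 Cells carrying a UAS-driven beta-lactamase reporter (GeneBLAzer FXR-UAS-bla HEK 293T) were plated and rested 5 h at 37 °C. Compounds in DMSO were added alongside chenodeoxycholic acid agonist at 50 uM final and left 16 h at 37 °C before FRET substrate readout.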

Measured: Potency

Chain of Peroxisome proliferator-activated receptor delta (Homo sapiens) (Q03181 whole entry, looked up): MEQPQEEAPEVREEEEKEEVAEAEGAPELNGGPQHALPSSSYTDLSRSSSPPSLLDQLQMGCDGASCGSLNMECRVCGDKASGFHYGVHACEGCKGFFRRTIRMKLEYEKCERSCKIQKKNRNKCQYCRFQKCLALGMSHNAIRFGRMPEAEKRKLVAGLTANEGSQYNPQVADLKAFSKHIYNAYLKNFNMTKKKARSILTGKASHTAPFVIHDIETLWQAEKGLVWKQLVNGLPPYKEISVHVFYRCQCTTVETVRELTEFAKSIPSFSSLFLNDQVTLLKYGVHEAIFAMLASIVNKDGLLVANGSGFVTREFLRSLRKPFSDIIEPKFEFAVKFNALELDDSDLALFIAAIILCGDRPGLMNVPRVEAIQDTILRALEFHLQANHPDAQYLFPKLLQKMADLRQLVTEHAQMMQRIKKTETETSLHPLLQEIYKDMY
Chain of Vitamin D3 receptor (Homo sapiens) (P11473 whole entry, looked up): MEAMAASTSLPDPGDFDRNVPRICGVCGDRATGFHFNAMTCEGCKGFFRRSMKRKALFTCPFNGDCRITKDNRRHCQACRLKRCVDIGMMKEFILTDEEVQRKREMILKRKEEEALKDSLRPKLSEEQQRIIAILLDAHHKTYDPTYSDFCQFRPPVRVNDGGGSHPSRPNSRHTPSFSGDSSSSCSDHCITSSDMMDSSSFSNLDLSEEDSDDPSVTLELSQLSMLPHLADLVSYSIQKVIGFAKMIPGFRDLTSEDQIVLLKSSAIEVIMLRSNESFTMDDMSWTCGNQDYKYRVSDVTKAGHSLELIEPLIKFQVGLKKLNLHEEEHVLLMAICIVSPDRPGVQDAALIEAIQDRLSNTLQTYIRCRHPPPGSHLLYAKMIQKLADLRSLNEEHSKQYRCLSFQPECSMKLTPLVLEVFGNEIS
Chain of Bile acid receptor (Homo sapiens) (Q96RI1 whole entry, looked up): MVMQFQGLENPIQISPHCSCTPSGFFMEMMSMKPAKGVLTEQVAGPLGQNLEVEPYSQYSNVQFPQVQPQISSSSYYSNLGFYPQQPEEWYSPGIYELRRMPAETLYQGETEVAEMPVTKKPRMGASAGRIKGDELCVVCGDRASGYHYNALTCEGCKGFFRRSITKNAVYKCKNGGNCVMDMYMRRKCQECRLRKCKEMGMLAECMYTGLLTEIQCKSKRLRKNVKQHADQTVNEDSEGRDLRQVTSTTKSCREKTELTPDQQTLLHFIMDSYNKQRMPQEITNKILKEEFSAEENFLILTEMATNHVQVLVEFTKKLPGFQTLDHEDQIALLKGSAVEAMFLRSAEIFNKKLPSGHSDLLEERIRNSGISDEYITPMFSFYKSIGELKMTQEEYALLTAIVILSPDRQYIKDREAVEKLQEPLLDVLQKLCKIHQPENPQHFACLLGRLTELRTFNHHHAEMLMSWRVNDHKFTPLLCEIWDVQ

CCN(CC)CC(=O)OCC(=O)[C@@]1(O)CC[C@H]2[C@@H]3CCC4=CC(=O)CC[C@]4(C)[C@H]3[C@@H](O)C[C@@]21C
not listed: [16] | [17] | [18] | [19]
inactive: all other assays above

NC(=O)c1ccccc1C(N)=O
not listed: [5] | [19]
inactive: all other assays above

C=C[Si]1(C)O[Si](C)(C=C)O[Si](C)(C=C)O[Si](C)(C=C)O1 (stereo unspecified)
not listed: [3] | [7] | [16] | [17] | [19]
inactive: all other assays above

OCCOc1cccc(OCCO)c1
not listed: [17] | [18] | [19]
inactive: all other assays above

Cc1ccc2ccccc2c1[N+](=O)[O-]
not listed: [5] | [17] | [19]
inactive: all other assays above

CC(C)=CCC[C@H](C)CCO
not listed: [6] | [16] | [17] | [18] | [19]
inactive: all other assays above

O=c1[nH][nH]c2ccccc12
active: [13] 15.6 µM | [15] 49.9 µM
inactive: all other assays above

FC1(F)C(F)(F)C(F)(F)C2(F)C(F)(C1(F)F)C(F)(F)C(F)(F)C1(F)C(F)(F)C(F)(F)C(F)(F)C(F)(F)C12F (stereo unspecified)
not listed: [16] | [17] | [18] | [19]
inactive: all other assays above
